# Experimental data: the supplement of paper PMC4466140
# Assays:
# Experiment in all cases: SPOT peptide array binding signal intensity (averaged, normalized) (arbitrary units (background-subtracted, floor 0; scale differs between SH3 domains)); higher = stronger binding of the SH3 domain to the peptide
# [1] = target: AgAbp1
# Summary of the method: (§1)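 GST-fused SH3 domains, from four yeast species, were produced in E. coli BL21(DE3) and captured on glutathione Sepharose. Membranes of cellulose carrying synthetic 15-mer peptides, in which cysteines had been replaced by serines, were exposed to each domain at 10 μg/ml overnight at 4°C in TBS-based blocking buffer. After anti-GST antibody, an HRP anti-mouse secondary and luminol, spots were imaged and quantified using Genespotter. Binding signal is normalized and background-subtracted spot intensity, averaged over replicates, in arbitrary units that differ between domains.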
# [2] = target: AgBbc1
# Summary of the method: as §1
# [3] = target: AgBem1-D1
# Summary of the method: as §1
# [4] = target: AgBzz1-D1
# Summary of the method: as §1
# [5] = target: AgBzz1-D2
# Summary of the method: as §1
# [6] = target: AgCyk3
# Summary of the method: as §1
# [7] = target: AgFus1
# Summary of the method: as §1
# [8] = target: AgHof1
# Summary of the method: as §1
# [9] = target: AgHse1
# Summary of the method: as §1
# [10] = target: AgLsb1
# Summary of the method: as §1
# [11] = target: AgLsb4
# Summary of the method: as §1
# [12] = target: AgMyo5
# Summary of the method: as §1
# [13] = target: AgNbp2
# Summary of the method: as §1
# [14] = target: AgRvs167
# Summary of the method: as §1
# [15] = target: AgSho1
# Summary of the method: as §1
# [16] = target: AgSla1-D1-D2
# Summary of the method: as §1
# [17] = target: AgSla1-D3
# Summary of the method: as §1
# [18] = target: CaAbp1-D1
# Summary of the method: as §1
# [19] = target: CaAbp1-D2
# Summary of the method: as §1
# [20] = target: CaBbc1
# Summary of the method: as §1
# [21] = target: CaBem1-D1
# Summary of the method: as §1
# [22] = target: CaBzz1-D1
# Summary of the method: as §1
# [23] = target: CaBzz1-D2
# Summary of the method: as §1
# [24] = target: CaCyk3
# Summary of the method: as §1
# [25] = target: CaFus1
# Summary of the method: as §1
# [26] = target: CaHof1
# Summary of the method: as §1
# [27] = target: CaHse1
# Summary of the method: as §1
# [28] = target: CaLsb1
# Summary of the method: as §1
# [29] = target: CaLsb4
# Summary of the method: as §1
# [30] = target: CaMyo5
# Summary of the method: as §1
# [31] = target: CaNbp2
# Summary of the method: as §1
# [32] = target: CaRvs167
# Summary of the method: as §1
# [33] = target: CaRvs167-3
# Summary of the method: as §1
# [34] = target: CaSho1
# Summary of the method: as §1
# [35] = target: CaSla1-D1-D2
# Summary of the method: as §1
# [36] = target: CaSla1-D3
# Summary of the method: as §1
# [37] = target: ScAbp1
# Summary of the method: as §1
binder,measurement,setting,value
MARRRLPDRPPNGIG,SPOT peptide array binding signal intensity,[1],546
same,SPOT peptide array binding signal intensity,[2],428
same,SPOT peptide array binding signal intensity,[3],143
same,SPOT peptide array binding signal intensity,[4],55
same,SPOT peptide array binding signal intensity,[5],95
same,SPOT peptide array binding signal intensity,[6],16
same,SPOT peptide array binding signal intensity,[7],148
same,SPOT peptide array binding signal intensity,[8],112
same,SPOT peptide array binding signal intensity,[9],216
same,SPOT peptide array binding signal intensity,[10],158
same,SPOT peptide array binding signal intensity,[11],2490
same,SPOT peptide array binding signal intensity,[12],≤ 0
same,SPOT peptide array binding signal intensity,[13],410
same,SPOT peptide array binding signal intensity,[14],487
same,SPOT peptide array binding signal intensity,[15],636
same,SPOT peptide array binding signal intensity,[16],179
same,SPOT peptide array binding signal intensity,[17],16.5
same,SPOT peptide array binding signal intensity,[18],1170
same,SPOT peptide array binding signal intensity,[19],788
same,SPOT peptide array binding signal intensity,[20],1100
same,SPOT peptide array binding signal intensity,[21],184
same,SPOT peptide array binding signal intensity,[22],308
same,SPOT peptide array binding signal intensity,[23],102
same,SPOT peptide array binding signal intensity,[24],290
same,SPOT peptide array binding signal intensity,[25],280
same,SPOT peptide array binding signal intensity,[26],5.25
same,SPOT peptide array binding signal intensity,[27],89
same,SPOT peptide array binding signal intensity,[28],6.75
same,SPOT peptide array binding signal intensity,[29],2570
same,SPOT peptide array binding signal intensity,[30],22.5
same,SPOT peptide array binding signal intensity,[31],1660
same,SPOT peptide array binding signal intensity,[32],923
same,SPOT peptide array binding signal intensity,[33],25.5
same,SPOT peptide array binding signal intensity,[34],794
same,SPOT peptide array binding signal intensity,[35],1100
same,SPOT peptide array binding signal intensity,[36],138
same,SPOT peptide array binding signal intensity,[37],135
